From PubChem BioAssay AID1220 (Sanford-Burnham Center for Chemical Genomics, 2008)
Screen size: about 190,000 compounds; about 1,300 (0.68%) were called active. Rule as the data show it: active = inhibition above about 50%; inactive = the rest. The entries come from a sample that favours actives as a whole.

These compounds were tested against Mannose-6-phosphate isomerase (Homo sapiens) (UniProt P34949) (assay: human PMI inhibitors, high substrate, primary screen, biochemical, fluorescence intensity, high mannose 6-phosphate (AID 1220)). Details: recombinant PMI enzyme, coupled fluorescence intensity; at 20 µM; stronger effect = higher value.
Mannose-6-phosphate isomerase (Homo sapiens), sequence (P34949 whole entry, looked up): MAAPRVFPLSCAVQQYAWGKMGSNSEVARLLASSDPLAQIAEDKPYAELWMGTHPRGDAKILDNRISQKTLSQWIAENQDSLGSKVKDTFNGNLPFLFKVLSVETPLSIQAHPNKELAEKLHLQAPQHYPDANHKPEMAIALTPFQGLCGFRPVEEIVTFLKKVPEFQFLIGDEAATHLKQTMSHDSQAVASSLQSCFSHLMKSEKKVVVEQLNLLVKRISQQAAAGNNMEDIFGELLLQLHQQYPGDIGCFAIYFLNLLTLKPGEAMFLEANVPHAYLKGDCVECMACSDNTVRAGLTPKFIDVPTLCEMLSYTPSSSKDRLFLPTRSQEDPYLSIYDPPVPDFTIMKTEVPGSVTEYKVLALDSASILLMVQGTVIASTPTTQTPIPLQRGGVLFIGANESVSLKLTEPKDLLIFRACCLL

inhibition, active:
O=C(N/N=C/c1ccc(-c2ccccc2[N+](=O)[O-])o1)[C@H]1C[C@@H]1c1ccccc1 63.4%
COc1ccc(CCN2C(=O)CC(NCc3ccc4c(c3)OCO4)C2=O)cc1OC (stereo unspecified) 51%
Cc1cc(N2CCOCC2)nc2ccc(NC(=S)N3CCN(c4ccccc4)CC3)cc12 52.5%
CCOc1ccc(NCC2CCOC(C)(C)C2)cc1 (stereo unspecified) 50.9%
COc1cc(/C=C(\C#N)c2nc3ccc(C)cc3[nH]2)cc([N+](=O)[O-])c1O 64.5%
CC(/C=N/NC(=O)CSc1nc2ccccc2n1C)=C\c1ccco1 58.6%
O=C(N/N=C/c1cc2c3c(c1O)CCCN3CCC2)c1ccccc1O 50.2%
CCn1c(C)c(C(C)=O)c(N2CCN(c3ccc(OC)cc3)CC2)nc1=S 50.3%
O=C(N/N=C\c1ccc(-c2ccccc2[N+](=O)[O-])o1)C1COc2cc3ccccc3cc2O1 (stereo unspecified) 65.2%
N#CC1=C(N)C(C#N)(C#N)C(c2cccnc2)C2CCCC=C12 (stereo unspecified) 50.3%
Nc1cc2c(cc1[N+](=O)[O-])OCO2 52.9%
Cc1ccc(C2CC(=O)N3CN(Cc4ccco4)CSC3=C2C#N)cc1 (stereo unspecified) 62.6%
COc1ccc(C(C)=O)c2c(O)cccc12 56.5%
COc1cc(NCCCCCCCN)c2ncccc2c1 50.3%
CCOc1cc(/C=C2\N=C(SCC)SC2=O)cc([N+](=O)[O-])c1OC(C)=O 53.1%
COc1cc(OC)c2c(O)c3c(c(-c4c5c(c(O)c6c(OC)cc(OC)cc46)CO[C@@H](C)[C@H]5O)c2c1)[C@H](O)[C@H](C)OC3 54.8%
COc1cc2c(cc1OC)CN(Cc1cc(OC)c(O)c(OC)c1)CC2 69.5%
CC(=O)Oc1cc2oc(=O)cc(C)c2cc1OC(C)=O 55.7%
CC(C)c1ccc(OCC(=O)NCCO)cc1 55.1%
CCOc1ccc(NC(c2ccccn2)c2oc(CO)cc(=O)c2O)cc1 (stereo unspecified) 51.1%

inhibition, inactive:
CCOC(=O)Cc1csc(NC(=O)c2csc3c2CCCC3)n1 2%
O=C(Nc1nc2ccc(F)cc2s1)C1CCN(S(=O)(=O)c2cc([N+](=O)[O-])ccc2Cl)CC1 13.7%
CC1CCCN(c2cc(N(C)CCO)c([N+](=O)[O-])c3nonc23)C1 (stereo unspecified) 18%
COc1ccccc1CNC(=O)Nc1cccs1 -15.1%
CN1C(=O)c2ccc(NC(=S)NC(=O)C(C)(C)C)cc2C1=O 8.4%
CCOC(=O)Cc1csc(NC(=O)c2cc(=O)c3ccccc3o2)n1 -6.1%
CCOc1ccc(N=Nc2c(=O)[nH]n3c(C)cc(C)nc23)cc1 18%
CC(C)(C)P(=O)(CO)c1ccccc1 (stereo unspecified) 1.7%
COc1cc(NC(=O)C2CCCCC2)c2ncccc2c1 4.2%
O=C(CNCC1CCCO1)N1CCN(S(=O)(=O)c2ccc3ccccc3c2)CC1 (stereo unspecified) -1.2%
O=S(=O)(c1ccccc1)N1CCN=C1SCc1ccc(Cl)c(Cl)c1 -0.5%
COc1ccc([C@H](C)NC[C@H](O)c2ccc(O)c(NC=O)c2)cc1 10.4%
CC1(C)CC(=O)C2=C(C1)Nc1cc(C(=O)c3ccccc3)ccc1NC2c1ccccn1 (stereo unspecified) -4.3%
Cc1ccc(C)c(S(=O)(=O)N2CCN(Cc3ccc(O)c4ncccc34)CC2)c1 19.7%
CCOc1cc(-c2conc2N)cc(OCC)c1OCC 4.6%
O=[N+]([O-])c1ccc2c(c1)ncn2-c1ccccc1 -7.7%
COc1cc(N2CCCC2)c(OC)cc1/C=C1/NC(=S)NC1=O 27.9%
Cc1ccc(C(=O)c2c[nH]cc2-c2ccccc2)cc1 4.1%
O=C(NCc1ccco1)C1Cc2ccccc2CN1C(=O)c1ccco1 (stereo unspecified) -0.2%
Nc1nc(SCC(=O)NCC2CCCO2)n[nH]1 (stereo unspecified) 5.9%
O=C(Cn1nc(CNc2ccc(Cl)cc2)[n+]2c1CCCCC2)c1ccc(Br)cc1 9.2%
Oc1ccc2ccccc2c1/C=N/Nc1ccccc1 -35.6%
COc1ccc(/C=C/C2=NC(=C\N(C)C)/C(=O)O2)cc1 5.3%
Cn1c(/N=C/c2cc(Cl)ccc2O)nc2ccccc21 49.3%
CCOc1ncccc1C(=O)OCC(=O)c1cc(C)n(Cc2ccco2)c1C 12.1%
CCOC(=O)c1cc(C(=O)c2ccccc2O)cn2c(=O)c3c(C)c(C)sc3nc12 16.1%
Cn1cc(C2CC(c3ccccc3)=NN2C(=O)c2ccccc2)c2ccccc21 (stereo unspecified) 20.9%
Cc1cc(/C=C2\NC(=O)N(Cc3ccc(Cl)cc3)C2=O)c(C)n1C -58.7%
O=C(Nc1cccc(NC(=O)c2ccc3c(c2)OCO3)c1)c1ccccc1 6.5%
CC(c1ccccc1)n1cc(C(=O)NCCN2CCOCC2)nn1 (stereo unspecified) -7.2%
Cc1nc(-c2ccncc2)sc1C(=O)Nc1ccc(Cl)cc1 6.1%
O=C(O)C1CCC(Cn2c(SCc3cc(=O)n4cc(Br)ccc4n3)nc3ccsc3c2=O)CC1 (stereo unspecified) 5.7%
CCCCCN1C=CC(=C2C(=O)c3ccccc3C2=O)C=C1 -2.8%
Cc1ccc(Cn2c(=O)sc3ccccc3c2=O)cc1 8%
COCCOC(=O)/C(=C/c1ccc(OC(=O)c2ccccc2)cc1)C(C)=O 0.4%
CCCCN(C(=O)NC(=O)Nc1cccc(C)c1C)S(C)(=O)=O -3.7%
CC(C)c1onc(C(=O)NCc2cccs2)c1[N+](=O)[O-] -6.7%
COc1ccc(C(=O)Nc2cccc(C(C)=O)c2)c(OC)c1OC 8.1%
CCOC(=O)c1c(/N=C/c2cc(C)ccc2O)sc2c1CCN(C)C2 -5.7%
CCc1c(C(C)S(=O)(=O)c2ccc(C)cc2)[nH]c(=O)n1-c1ccc(C)cc1 (stereo unspecified) -35.3%
Cc1cccc(N2C(=O)c3cccc(Oc4ccc(Cl)cc4)c3C2=O)c1 13.8%
COc1ccccc1NC(=O)c1sc2nc(-c3ccco3)ccc2c1N 11.5%
Cc1ccc(NC(=O)C(Nc2ccccc2)c2ccccc2)cc1 (stereo unspecified) 1.5%
COc1ccc(N2CCN(CC(=O)NC(=O)NC(C)(C)C)CC2)cc1 12.2%
O=C(N/N=C/c1c(O)ccc2ccccc12)c1cccc(C(F)(F)F)c1 8.4%
O=C1/C(=C/c2ccco2)Cc2ccccc21 16%
CCN(CC)C(=S)SCC(=O)c1ccccc1 7.7%
Cc1ccc(S(=O)(=O)Cn2nnnc2C(C)N2CCN(C(=O)c3ccco3)CC2)cc1 (stereo unspecified) 11.7%
CN1CCN(Cc2c(O)ccc3c(-c4ccccc4)cc(=O)oc23)CC1 1.7%
CCc1nc2ccccc2c(C(=O)Oc2cccc3cccnc23)c1C 7.3%
Cn1cc(S(=O)(=O)CC(=O)N2CCCc3ccccc32)c2ccccc21 6.6%
Cc1csc2cc(-c3cccc([N+](=O)[O-])c3)c(-c3cccc([N+](=O)[O-])c3)c[n+]12 4.9%
N#C/C(=C/c1ccc(N2CCOCC2)o1)c1ccc(Cl)cc1 42.5%
CC1Cc2cc(/C(O)=C3/C(=O)C(=O)N(CCCn4ccnc4)C3c3cccnc3)ccc2O1 (stereo unspecified) 3.7%
CCCCC1NC(=S)N(C2CCCCC2)C1=O (stereo unspecified) -7.2%
Nc1cc2c(cc1[N+](=O)[O-])OCCO2 7.1%
COCCn1nnnc1C(C(C)C)N1CCSCC1 (stereo unspecified) -8%
CCOc1c(Cl)cc(CNc2ccc(S(N)(=O)=O)cc2)cc1OC -2%
CNc1cccc2c1C(=O)c1ccccc1C2=O 24.4%
O=c1[nH][nH]c(C(F)(F)F)c1C=Nc1ccccc1Cl -6.7%
Cc1nn(-c2ccccc2)c2[nH]c(=O)c(CNCCN3CCOCC3)cc12 4.3%
O=C(CN1CCCCC1)N1c2ccccc2Oc2ccccc21 -7.7%
COc1ccc(S(=O)(=O)NCCCCNS(=O)(=O)c2ccc(OC)cc2)cc1 1.1%
CCOc1cc(NC(=S)NCC2CCCO2)c(OCC)cc1NC(=O)CC(C)C (stereo unspecified) 15.4%
O=C(COC(=O)/C=C/c1ccccc1[N+](=O)[O-])NCC(F)(F)F -8.8%
Cc1ccc2cc(C=O)c(N(C)C)nc2c1 8.2%
O=Cc1ccc2noc(-c3ccc(F)cc3)c2c1 -86.8%
Cc1ccccc1Nc1ncnc(N)n1 -3.4%
COC(=O)c1ccc(CSc2nnc(-c3ccc4c(c3)OCO4)n2-c2ccccc2)o1 -8.3%
COc1ccccc1NC(=O)NS(=O)(=O)c1ccc(C)cc1 1.2%
C=CC[n+]1c(/C=C2\C=Cc3cc(C)ccc3N2CC)ccc2ccccc21 9%
CNC[C@H](O)c1cccc(O)c1 -2.7%
Cc1ccc2nc(SC(C(=O)c3ccccc3)c3ccccc3)nc(C)c2c1 (stereo unspecified) 1.4%
COc1cccc(OC)c1C(=O)Nc1ccc(NC(=O)c2ccco2)cc1 3.3%
CCC(=O)c1ccc(OCC(O)CN2CCOCC2)cc1 (stereo unspecified) 6.8%
CCOc1ccccc1-c1nc(-c2ccc(NC(=O)Cc3ccc(OC)cc3)cc2)no1 -5.8%
COC(=O)C1=C(C)N(C)C(=O)NC1c1ccc(O)c(Cl)c1 (stereo unspecified) 3.8%
CN1CCc2cc3c(c4c2[C@H]1[C@H](O)c1ccccc1-4)OCO3 16.9%
COc1ccc(Nc2nc(N)nc(CSc3nncn3C)n2)cc1 4.9%
CN(CP(=O)(O)CCc1ccccc1)S(C)(=O)=O 3.2%
Cc1[nH]c2ccccc2c1/C=C/C(=O)c1ccccc1 3.9%
